# Experimental data published in PubChem BioAssay.
# Calls of active or inactive are those of the source.
# Columns and labels:
# [1] = E. coli DRC41 culture turbidity changes, primary screen, E. coli filamentation inducer project, strain DRC41, OD650, 48 h (AID 1152);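 further: E. coli MC1000 strain DRC41 lacking acrAB efflux pump and sulA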; conditions: E. coli DRC41 (acrAB sulA), higher = more signal, called active from +8 up or from −8 down
# [2] = small-molecule binders of probe aLefty1, primary screen, biochemical, small-molecule microarray, 635/667 nm fluorescence (AID 1153); conditions: higher = more signal;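 further: score merges spot fluorescence with signal-to-noise ratio from the scanned slide images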
# [3] = PSAC antagonists in infected red cells, primary screen, cell-based, P. falciparum Indochina, OD700, 1 h (AID 1154); conditions: P. falciparum Indochina infected RBC osmotic lysis, higher = more signal, called active from +8 up or from −8 down
# [4] = PSAC antagonists in infected red cells, primary screen, cell-based, P. falciparum Indochina, OD700, 2 h (AID 1155);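 further: lysis reports solute entry through the parasite surface anion channel PSAC; channel blockers reduce lysis of infected cells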; conditions: P. falciparum Indochina infected erythrocytes, osmotic lysis OD700; higher = more signal, called active from +8 up or from −8 down
# [5] = osmotic lysis modulators in infected erythrocytes, primary screen, PSAC antagonist project, cell-based, P. falciparum Indochina, OD700, 3 h (AID 1156); conditions: higher = more signal, called active from +8 up or from −8 down
# [6] = PSAC antagonists in infected red cells, primary screen, cell-based, P. falciparum Indochina, OD700, 18 h (AID 1157); conditions: P. falciparum Indochina infected erythrocytes, osmotic lysis OD700, 18 h; higher = more signal, called active from +8 up or from −8 down
# [7] = modulators of S6 phosphorylation in cells, primary screen, cell-based, A549, cytoblot, luminescence, serum-stimulated (AID 1158); conditions: A549 phospho-S6 cytoblot, 5 h, higher = more signal;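 further: serum-stimulated A549 lung adenocarcinoma cells; signal is phosphorylated S6 detected by cytoblot immunostaining with HRP secondary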
# [8] = molecular target: NADPH oxidase 2 (Homo sapiens) (UniProt P04839); assay: NOX2-dependent H2O2 signal modulators, primary screen, NOX inhibitor project, cell-based, HEK293-NOX2, PMA-stimulated, Amplex Red fluorescence (AID 1159); conditions: 45 min, higher = more signal, called active from +8 up or from −8 down; further: test concentration not given here
# [9] = molecular target: NADPH oxidase 4 (Homo sapiens) (UniProt Q9NPH5); assay: NOX4-dependent H2O2 signal modulators, primary screen, NOX inhibitor project, cell-based, HEK293-NOX4, tetracycline-induced, Amplex Red fluorescence (AID 1160); conditions: 45 min, higher = more signal, called active from +8 up or from −8 down
# [10] = molecular target: NADPH oxidase 5 (Homo sapiens) (UniProt Q96PH1); assay: NOX5-dependent H2O2 signal modulators, primary screen, NOX inhibitor project, cell-based, HEK293-NOX5, Amplex Red fluorescence (AID 1161); conditions: HEK293-NOX5, ionomycin, 45 min, higher = more signal
# Sequence of NADPH oxidase 5 (Homo sapiens) (Q96PH1 whole entry, looked up): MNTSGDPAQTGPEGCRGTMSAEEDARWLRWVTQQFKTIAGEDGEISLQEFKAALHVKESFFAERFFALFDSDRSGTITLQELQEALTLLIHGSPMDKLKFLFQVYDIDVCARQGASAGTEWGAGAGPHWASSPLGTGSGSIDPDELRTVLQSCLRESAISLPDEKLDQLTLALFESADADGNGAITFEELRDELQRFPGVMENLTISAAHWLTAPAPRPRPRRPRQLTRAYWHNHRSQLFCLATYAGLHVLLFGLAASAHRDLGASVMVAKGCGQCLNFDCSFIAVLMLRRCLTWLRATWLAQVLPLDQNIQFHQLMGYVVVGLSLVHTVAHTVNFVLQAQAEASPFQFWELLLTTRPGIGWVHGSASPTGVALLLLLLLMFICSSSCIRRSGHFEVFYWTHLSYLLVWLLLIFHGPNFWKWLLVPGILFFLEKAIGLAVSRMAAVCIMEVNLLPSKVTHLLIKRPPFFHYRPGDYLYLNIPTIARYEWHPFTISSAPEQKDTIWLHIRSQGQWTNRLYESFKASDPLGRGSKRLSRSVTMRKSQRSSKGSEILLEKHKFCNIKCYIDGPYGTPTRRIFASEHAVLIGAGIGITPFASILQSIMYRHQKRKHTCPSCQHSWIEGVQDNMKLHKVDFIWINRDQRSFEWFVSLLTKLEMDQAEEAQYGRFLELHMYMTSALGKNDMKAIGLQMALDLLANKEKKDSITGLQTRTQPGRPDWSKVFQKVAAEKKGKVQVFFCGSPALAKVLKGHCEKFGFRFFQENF
# Sequence of NADPH oxidase 4 (Homo sapiens) (Q9NPH5 whole entry, looked up): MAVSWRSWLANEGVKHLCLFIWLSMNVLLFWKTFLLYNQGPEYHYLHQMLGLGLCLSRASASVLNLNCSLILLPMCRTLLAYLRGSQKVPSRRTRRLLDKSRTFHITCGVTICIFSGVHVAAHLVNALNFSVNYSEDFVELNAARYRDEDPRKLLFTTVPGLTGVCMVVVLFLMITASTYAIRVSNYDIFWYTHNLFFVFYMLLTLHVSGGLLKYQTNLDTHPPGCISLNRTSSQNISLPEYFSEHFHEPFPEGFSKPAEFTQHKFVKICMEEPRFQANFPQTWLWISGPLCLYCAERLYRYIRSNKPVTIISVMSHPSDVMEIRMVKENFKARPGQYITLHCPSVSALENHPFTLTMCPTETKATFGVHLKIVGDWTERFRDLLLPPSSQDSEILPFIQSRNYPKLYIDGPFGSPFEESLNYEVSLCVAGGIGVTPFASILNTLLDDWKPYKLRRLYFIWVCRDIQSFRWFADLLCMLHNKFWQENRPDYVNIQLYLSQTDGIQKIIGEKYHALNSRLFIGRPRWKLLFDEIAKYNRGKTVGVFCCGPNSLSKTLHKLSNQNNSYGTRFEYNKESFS
# Sequence of NADPH oxidase 2 (Homo sapiens) (P04839 whole entry, looked up): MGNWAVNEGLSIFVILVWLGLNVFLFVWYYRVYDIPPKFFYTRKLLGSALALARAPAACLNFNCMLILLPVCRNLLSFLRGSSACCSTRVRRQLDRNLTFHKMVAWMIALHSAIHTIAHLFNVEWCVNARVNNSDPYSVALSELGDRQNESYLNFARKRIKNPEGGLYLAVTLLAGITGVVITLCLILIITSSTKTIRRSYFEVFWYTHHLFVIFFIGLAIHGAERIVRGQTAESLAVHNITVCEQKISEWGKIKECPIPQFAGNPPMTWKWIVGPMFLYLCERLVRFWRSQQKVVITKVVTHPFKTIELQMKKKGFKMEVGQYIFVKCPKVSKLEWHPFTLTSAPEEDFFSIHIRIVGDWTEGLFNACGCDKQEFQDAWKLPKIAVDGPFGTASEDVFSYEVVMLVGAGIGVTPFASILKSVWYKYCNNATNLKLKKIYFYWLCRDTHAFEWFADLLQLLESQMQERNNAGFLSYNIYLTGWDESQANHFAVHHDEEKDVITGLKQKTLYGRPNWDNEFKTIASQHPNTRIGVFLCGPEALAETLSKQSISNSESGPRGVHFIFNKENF
SMILES,z-score [1],composite z-score [2],z-score [3],z-score [4],z-score [5],z-score [6],z-score [7],z-score [8],z-score [9],z-score [10]
COc1ccc(O[C@H]2C=C[C@@H](c3ccccc3)O[C@@H]2CON=C(C)CCN2CCc3nc(-c4ccccc4)c(-c4ccccc4)cc3C2)cc1,-1.59 (inactive),-0.101,2.48 (inactive),1.25 (inactive),0.855 (inactive),0.71 (inactive),-0.0313,0.168 (inactive),0.00405 (inactive),-0.434
CCO[C@H](c1cc(OC)cc([N+](=O)[O-])c1OC)[C@H](C)C=CCC(=O)OC,0.722 (inactive),-0.202,0.905 (inactive),-0.222 (inactive),-0.361 (inactive),0.148 (inactive),-0.168,-0.295 (inactive),0.276 (inactive),0.893
CC(C)=NO[C@H](C)c1cn([C@H](CO)Cc2ccccc2)nn1,-2.06 (inactive),-0.142,0.29 (inactive),0.0191 (inactive),-0.188 (inactive),0.269 (inactive),0.225,0.849 (inactive),-0.311 (inactive),-0.281
CC(C)CON=C1C[C@@H](O)[C@@H](O)[C@@H]2[C@@H]3C(=O)N(c4ccc(F)cc4F)C(=O)[C@@H]3CC[C@H]12,-0.619 (inactive),0.144,1.17 (inactive),-0.996 (inactive),0.12 (inactive),-1.09 (inactive),-0.0969,-1.13 (inactive),0.632 (inactive),0.178
CCOC(=O)[C@H](Cc1ccccc1)NC(=O)CCC1CC(OC(=O)NCc2ccc3c(c2)OCO3)CC2(CCCC(COC(=O)NCCc3ccccc3OC)O2)O1 (stereo not given in full),-0.567 (inactive),-0.0547,1.3 (inactive),0.627 (inactive),-0.451 (inactive),0.222 (inactive),-0.254,0.799 (inactive),-1.05 (inactive),1.28
C=CC[C@@H]1C=C[C@H](ON=C(C)CCC(=O)OC[C@H]2O[C@H](C#Cc3ccccc3)C=C[C@@H]2Oc2ccc(C)cc2)[C@@H](CO)O1,-1.44 (inactive),0.0594,28 (active),6.05 (inactive),0.068 (inactive),1.57 (inactive),-0.383,-0.367 (inactive),0.0773 (inactive),-0.431
COC(=O)CC=C[C@@H](C)[C@@H](C=NO[C@@H](C)c1cn([C@H](CO)Cc2ccccc2)nn1)OC,-0.64 (inactive),-0.275,-0.762 (inactive),-1.66 (inactive),-0.726 (inactive),-1.8 (inactive),1.32,-0.374 (inactive),0.173 (inactive),0.874
COc1cccc([C@H]2Oc3ccc(OC)cc3C(=NOC[C@@H](O)COCc3ccco3)[C@@H]2O)c1,-0.964 (inactive),-0.43,0.55 (inactive),-2.05 (inactive),0.135 (inactive),-2.01 (inactive),1.04,-0.262 (inactive),0.378 (inactive),-0.104
CC(C)CON=C1[C@H]2CCn3c(=O)n(Cc4cc5c(cc4Cl)OCO5)c(=O)n3[C@H]2[C@H](O)[C@@H]2O[C@H]12,-1.41 (inactive),0.0004,0.292 (inactive),-1.05 (inactive),0.599 (inactive),-2.22 (inactive),0.261,0.42 (inactive),0.223 (inactive),-0.799
O=C(NN=C1C[C@@H](O)[C@@H](O)[C@@H]2[C@@H]3C(=O)N(C4CCCCC4)C(=O)[C@@H]3CC[C@H]12)OCc1ccccc1,-0.898 (inactive),0.0721,7.54 (inactive),0.844 (inactive),0.522 (inactive),0.551 (inactive),0.0279,-0.0856 (inactive),-1.85 (inactive),-0.671
O=C1[C@H]2[C@H]3[C@H](O)[C@H](O)CC(=NOC[C@@H](O)COCc4ccco4)[C@@H]3CC[C@H]2C(=O)N1C[C@@H]1CCCO1,0.916 (inactive),-0.0061,2.05 (inactive),0.544 (inactive),-0.0602 (inactive),0.329 (inactive),-0.605,0.222 (inactive),0.374 (inactive),0.382
